Values joined by “and” are separate entries in the source; they are usually repeats but may differ in a detail not shown here. Equal entries are not always repeated. In all, about 16,000 compounds went through this assay and about 5,700 (36%) were called active. Not shown: some 24% with an inconclusive outcome. Calls follow the shape of the dose curve; as a rule, active = well fitted curve in the direction sought with a large enough effect; inconclusive = small, poorly fitted or top-dose-only effect, or effect the other way; inactive = no such curve, though single readings can be large or run the other way. The list shows a part of the results. More than one record can exist for a structure, and the calls need not agree.
% is scaled to controls: 0 for no effect and ±100 for the full control effect.

Sequence of Cytochrome P450 1A2 (Homo sapiens) (P05177 whole entry, looked up): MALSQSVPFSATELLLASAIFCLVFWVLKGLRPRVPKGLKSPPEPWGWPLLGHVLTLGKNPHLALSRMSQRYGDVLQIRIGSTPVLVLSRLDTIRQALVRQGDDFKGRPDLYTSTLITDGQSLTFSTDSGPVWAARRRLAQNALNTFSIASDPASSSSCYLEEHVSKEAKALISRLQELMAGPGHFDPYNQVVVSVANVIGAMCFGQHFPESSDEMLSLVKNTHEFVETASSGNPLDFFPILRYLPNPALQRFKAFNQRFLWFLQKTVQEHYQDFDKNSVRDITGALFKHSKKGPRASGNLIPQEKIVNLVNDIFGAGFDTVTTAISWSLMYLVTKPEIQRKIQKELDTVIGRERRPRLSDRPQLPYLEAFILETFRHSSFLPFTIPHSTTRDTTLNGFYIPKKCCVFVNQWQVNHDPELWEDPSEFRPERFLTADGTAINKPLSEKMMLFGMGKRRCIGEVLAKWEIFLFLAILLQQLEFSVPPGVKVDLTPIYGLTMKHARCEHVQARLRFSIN

The test has as its target Cytochrome P450 1A2 (Homo sapiens) (UniProt P05177). Briefly: Cytochrome panel assay with activity outcomes. Particulars: recombinant CYP, pro-luciferin dealkylation, luminescence, p450-cyp1a2; series mostly up to 57.1 µM.
Consider `COc1cc(CC(=O)O)ccc1O`, for which the AC50 result is “inactive”.

Take `CCS(=O)(=O)N1CCC(C(=O)NCC2CCCO2)CC1` (stereo not given): the AC50 entry was “inactive”. For `Cc1ccc(CS(=O)(=O)CCC(=O)N2CCOCC2)cc1`, the AC50 result was “inactive”. For `CO[C@@H]1COC(=O)[C@H]2CCCN2C(=O)[C@@H](C)COC(=O)C/C=C\[C@H]1C`, the activity, negative = inhibition was 1.25% [at 11.4 µM] (inactive). For the compound `C[C@H](NC(=O)/C(C#N)=C/c1ccc(O)c(O)c1)c1ccccc1`, the AC50 is 15.8 µM (active).

For the compound `CCOC(=O)N1CCC(NS(=O)(=O)c2ccc3c(c2)C(C)(C)C(=O)N3C)CC1`, the AC50 entry is “inactive”. The same measure, in the same setting: with `CN(C)S(=O)(=O)Oc1cccc(C(=O)Nc2ccccc2Cl)c1` the figure was 2 µM (active). On to `O=C1CCC=C1[C@@H](O)CCc1ccccc1`, for which the activity, negative = inhibition was -4.4% [at 11.4 µM] (inactive). Consider `Cc1c(N(C)CS(=O)(=O)O)c(=O)n(-c2ccccc2)n1C`, for which the activity, negative = inhibition is -11.4% [at 25.6 µM] (inactive). On to `COc1ccc(N2CCN(C(=N)/C(C(C)=O)=C(\C)O)CC2)cc1`, for which the AC50 result was “inactive”. Take `Cc1ccccc1N=C(N)Nc1ccccc1C`: the AC50 entry was “inactive”. Still for that read-out and setting: for `O=[N+]([O-])c1cccnc1NCCNc1ncc(C(F)(F)F)cc1Cl` the value was 2 µM (active); for `O=C(CSc1nnc(SCc2cccc3ccccc23)s1)c1ccc2c(c1)OCO2`, 2.24 µM (active); for `c1cncc(-c2cc(NCc3cccs3)ncn2)c1`, 1 µM (active).

For `COC(=O)c1c(NC(=O)Cn2cc([N+](=O)[O-])cn2)sc2c1CCC2`, the concentration at half-maximal activity (AC50) was 1.26 µM (active).

`COc1ccc2c(c1)c(=O)oc1c(C)c(OCC(=O)N3CCc4ccccc4C3)ccc12`: the AC50 was 2 µM (active).

In the case of `CSc1nc2ccccc2cc1/C=C(\C#N)c1cccc(C)c1`, the AC50 was 3.55 µM (active). Regarding `CCOC(=O)c1c(-c2ccccc2)nc2ccccn12`, the AC50 is 1.12 µM (active). In the case of `CC1(C)CCCN(C(=O)c2coc(=O)c(Br)c2)C1`, the AC50 entry is “inactive”.

For `COc1ccc2cc(C(=O)CCC(=O)O)ccc2c1`, the AC50 is 0.794 µM (active). Still for that read-out and setting: for `C1=C(CN2CCOCC2)COc2c1cccc2OC[C@@H]1CNCCO1` the value was 12.6 µM (active).

With `Cc1c2cccc(Sc3ccccc3)c2c2c3c(cccc13)[S+](c1ccccc1)C2` (stereo not given), the activity, negative = inhibition was -17.3% [at 2.29 µM] (inactive).

With `COC(=O)C1=C(N)Oc2cc(C)n(CC3CCCO3)c(=O)c2C1c1ccccc1OC` (stereo not given), the AC50 result was “inactive”. Still for that read-out and setting: for `N#Cc1cc2nc(O)c(O)nc2cc1[N+](=O)[O-]` the value was “inactive and 39.8 µM (active)”; for `CC(C)CNC(=S)N1CCN(C)CC1`, “inactive”; for `O=C(c1ccncc1)N1CCC[C@@]2(CCN(c3ncccn3)C2)C1`, “inactive”. On the same count and under the same terms, with `Cc1cc(=O)[nH]c(-n2[nH]c3c(c2=O)CCCC3)n1` the entry was “inactive”. For `Cc1sc(NC(=O)c2ccccc2)c(C(=O)NCCN(C)C)c1C`, the AC50 was 11.2 µM (active).

For the compound `Cc1nn(S(=O)(=O)c2cccs2)c(C)c1Sc1ccc([N+](=O)[O-])cc1`, the AC50 entry was “inactive”. For `CCOC(=O)C1CCN(C(=O)c2ccccc2NC(C)=O)CC1`, the AC50 entry is “inactive”. With `COc1ccccc1CN1CCC2(CC1)CCN(C(=O)c1c(C)noc1C)CC2`, the AC50 result is “inactive”.

Consider `CCCCCCCCC(=O)NCc1cc(OC)c(O)cc1I`, for which the AC50 is 12.6 µM (active). On the same count and under the same terms, for `Cc1nn2c3c(cnc2c1-c1ccccc1)C(=O)CC(c1ccccc1)C3` (stereo not given) the value was 3.16 µM (active). The same measure, in the same setting: for `CN(C)c1ncc2nc(-c3ccccc3)c(=O)n(C)c2n1` the value was 1 µM (active); for `CC(=O)Nc1ccc(NC(=O)c2ccccc2CC[N+](=O)[O-])cc1`, “inactive”; for `CN(C)CCO[C@](C)(c1ccccc1)c1ccccn1`, “inactive”. Still for that read-out and setting: with `CO/N=C(/CNC(=O)c1ccc(Cl)cc1Cl)c1ccc(Cl)cc1` the figure was 2.51 µM (active); with `COc1ccc(NC(=O)N2CC[C@@]3(CCCN(C(=O)c4csnn4)C3)C2)cc1`, “inactive”. On to `CN(C)CCNS(=O)(=O)N(C)C`, for which the activity, negative = inhibition was -3% [at 11.4 µM] (inactive). The same measure, in the same setting: for `O=C(Cn1ccc(=O)[nH]c1=O)Nc1ccc(C(=O)O)c(O)c1` the value was -16.5% [at 2.29 µM] (inactive). With `CN1CCN(c2ncc3nc(-c4ccc(Cl)cc4)c(=O)n(C4CC4)c3n2)CC1`, the AC50 is 15.8 µM (active). On the same count and under the same terms, with `O=C(/C=C\NCC(=O)c1ccccc1)c1ccccc1` the figure was 5.01 µM (active). Take `CN(C)c1ncc2nc(-c3cccs3)c(=O)n(-c3ccccc3)c2n1`: the AC50 is 31.6 µM (active). `COc1cc(C=O)ccc1OCCCOc1ccccc1C(=O)O`: the AC50 entry is “inactive”. Consider `CCOC(=O)N1CCN(C(=O)c2ccc3nc(N4CCC(C)CC4)sc3c2)CC1`, for which the AC50 entry was “inactive”. Turning to `O=S(=O)(c1ccc(F)cc1)N1CCCC(CO)C1` (stereo not given), the AC50 result is “inactive”. For `COCCN1CN=C(Nc2nc3ccccc3s2)NC1`, the AC50 result was “inactive”. Still for that read-out and setting: for `COc1ccc(-n2c(=O)c(-c3ccc(Cl)cc3)nc3cnc(N4CCOCC4)nc32)cc1` the value was 15.8 µM (active); for `Cc1ccc(C2Nc3ccccc3C(=O)N2Cc2ccco2)cc1` (stereo not given), 15.8 µM (active). `Cc1noc(C)c1-c1cc(N(C)C)ncn1`: the AC50 was 3.16 µM (active). For `CC(C)C(CCNC(=O)CC(Cc1ccccc1)c1ccco1)c1ccco1` (stereo not given), the AC50 entry is “inactive”. On the same count and under the same terms, with `Clc1ccccc1-c1nccc(NCCN2CCOCC2)n1` the figure was 2 µM (active); with `O=C(O)c1ccccc1/C=N\N=C1c2ccccc2-c2ccccc21`, 0.316 µM (active); with `COc1cc2nc(N3CCN(C(=O)OCc4ccccc4)[C@H](C(=O)NC(C)(C)C)C3)nc(N)c2cc1OC`, “inactive”.

`c1ccc2c(c1)nnn2CN1CCOCC1`: the activity, negative = inhibition was -8.08% [at 11.4 µM] (inactive). For the compound `O=C(O)CCC(=O)N1CCc2cc(S(=O)(=O)NCc3cccs3)ccc21`, the AC50 entry was “inactive”. Still for that read-out and setting: for `Cc1cc(C)cc(OCC(=O)NNC(=O)c2cc(C)[nH]n2)c1` the value was “inactive”. On the same count and under the same terms, for `Clc1cccc(Oc2cnc3ccccc3n2)c1` the value was 2.51 µM (active); for `CS(=O)(=O)Nc1cccc(-c2cncnc2Nc2ccc(F)cc2)c1`, 5.01 µM (active). With `Cc1ccc(NC(=O)NNS(=O)(=O)c2ccc(Br)cc2)cc1`, the AC50 entry was “inactive”.

As to `CCN(CC)C(=O)Cn1cc(/C=C(\C#N)C(=O)N2CCN(c3ccccc3)CC2)c2ccccc21`, the AC50 entry was “inactive”. As to `Cc1cc(=O)oc(C)c1C(=O)NCc1ccccn1`, the AC50 was 12.6 µM (active). For `O=C(O)[C@@H](Cc1c[nH]c2ccccc12)C(=O)NO`, the activity, negative = inhibition is -20.4% [at 11.4 µM] (inactive). As to `CC(CCN)(CCN)[N+](=O)[O-]`, the activity, negative = inhibition is -10.4% [at 11.4 µM] (inactive). Same read-out and setting: with `CO[C@H]1COC(=O)[C@H](C)COC(=O)[C@@H](Cc2ccccc2)NC(=O)C/C=C\[C@H]1C` the figure was -3.2% [at 11.4 µM] (inactive).

Regarding `COc1cc(C(=O)NC(=S)Nc2ccc3oc(=O)ccc3c2)cc(OC)c1OC`, the AC50 result was “inactive”. On the same count and under the same terms, for `CCn1c(SCc2cccc(C)c2)nnc1-c1ccccc1` the value was 3.55 µM (active).

In the case of `N=C(N)SCC(=O)O`, the activity, negative = inhibition is -10.2% [at 2.29 µM] (inactive). For the compound `COC(=O)C1=C(C)Nc2ncnn2C1c1cccnc1` (stereo not given), the AC50 entry is “inactive”. On to `CC(C)Cc1nnc(NC(=O)c2ccc([N+](=O)[O-])cc2)s1`, for which the AC50 result was “inactive”.

As for `COc1ccc(/C=N/Nc2snc(SC)c2C#N)cc1OC`, the AC50 was 0.708 µM (active). `CCOC(=S)SCC(=O)O`: the activity, negative = inhibition was -12.2% [at 11.4 µM] (inactive).

For the compound `Cc1ccccc1-c1nc(Nc2ccncc2)c2ccccc2n1`, the AC50 is 0.794 µM (active). For the compound `C[C@@]12CCC(=O)C=C1CC[C@H]1[C@@H]2[C@@H](O)C[C@]2(C)[C@@H]1CC[C@@]2(O)C(=O)COC(=O)C1CCCC1`, the activity, negative = inhibition was -13.3% [at 11.4 µM] (inactive). As for `COC(=O)c1ccc(NC(=O)c2cc3sccc3n2C)cc1`, the AC50 was 8.91 µM (active).

Regarding `COc1cccc(N2C(=O)C(CC(=O)Nc3ccccc3)N(C3CCCCC3)C2=O)c1` (stereo not given), the AC50 result was “inactive”.

With `O=C(O)Cc1cc2ccccc2nc1C(=O)O`, the AC50 result was “inactive”. Take `Cc1ccnc(NS(=O)(=O)c2ccc(N)cc2)n1`: the AC50 result is “inactive”.

As for `Cc1ccc(NS(=O)(=O)c2cc(C(=O)NCc3ccccn3)ccc2Cl)cc1`, the AC50 is 5.01 µM (active).

Turning to `CCC(=O)Nc1ccc(/C(C)=N\NS(=O)(=O)c2ccc(C)cc2)cc1`, the AC50 was 25.1 µM (active). On the same count and under the same terms, for `COC(=O)[C@@]1(Cc2ccccc2)[C@H]2c3cc(C(=O)N4CCCC4)n(Cc4cc(F)cc5c4OCOC5)c3C[C@H]2CN1C(=O)c1ccccc1` the value was “inactive”; for `Cc1ccc(NC(=O)CN(C)C(=O)CSc2n[nH]c(N)n2)cc1`, “inactive”. Regarding `CC1(C)O[C@@H]2C[C@H]3[C@H]4C[C@H](F)C5=CC(=O)CC[C@]5(C)[C@@H]4[C@H](O)C[C@]3(C)[C@]2(C(=O)CO)O1`, the AC50 entry was “inactive”.

On to `Cc1ccc(S(=O)(=O)N(CC(=O)NCCC2=CCCCC2)Cc2ccccc2F)cc1`, for which the AC50 entry was “inactive”. Turning to `COc1cccc(-c2cncnc2NCc2cccc(C)c2)c1`, the AC50 was 2 µM (active). Still for that read-out and setting: for `O=C(/C=C/c1ccccc1)NNC(=O)c1cccnc1` the value was “inactive”; for `CNc1nc(Cl)nc(NC(C)(C)C)n1`, 8.91 µM (active); for `CCc1cccc(NC(=O)CN(C)S(=O)(=O)c2cnc[nH]2)c1`, “inactive”. On to `N=C1[C@@H](O)[C@]2(I)c3ccccc3N3C(=N)[C@H](O)[C@@H]4c5ccccc5N1[C@@H]4[C@@H]32`, for which the half-maximal activity concentration (AC50) was 2.51 µM (active).

Take `O=C(O)[C@H](CCc1ccccn1)c1ccccc1`: the activity, negative = inhibition is -12.5% [at 11.4 µM] (inactive).

Turning to `Nc1ncnc2c1ncn2[C@@H]1O[C@@H](C(=O)NC2CC2)[C@H](O)[C@@H]1O`, the AC50 entry was “inactive”. Same read-out and setting: with `Cn1c(=O)n(C)c2cc(/C=N/n3cnnc3)ccc21` the figure was 6.31 µM (active). As for `CC[N+](C)(CC)CCC[n+]1c(-c2ccccc2)c2cc(N)ccc2c2ccc(N)cc21`, the AC50 is 12.6 µM (active). As to `CNc1nc(C)cc(C)c1S(=O)(=O)c1ccc(C)cc1`, the AC50 result was “inactive”. On to `CCCNc1[nH]c(=O)n(C)c(=O)c1N=O`, for which the AC50 result was “inactive”.

On to `O=C(O)CSCCc1ccccc1`, for which the activity, negative = inhibition was -15.5% [at 11.4 µM] (inactive).

`CCOC(=O)c1c(-c2ccccc2)nc2c(C)cccn12`: the AC50 is 0.708 µM (active). Same read-out and setting: with `Cc1cccc(C)c1NC(=O)C(c1ccccc1)N1CCC1=O` (stereo not given) the entry was “inactive”; with `Nc1nnc(SCCOc2cccc(Br)c2)s1`, 5.01 µM (active).

`FC(F)(F)c1ccc(/C=N/N2CCN(Cc3cccc4ccccc34)CC2)cc1`: the AC50 result was “inactive”.

Source of the values: PubChem BioAssay AID1851 (National Center for Advancing Translational Sciences (NCATS), 2009).
